# Compound activity (PubChem BioAssay)
# Compounds with a hit are over-represented: about 9.4% of the library has one in this group of screens.
# SMN2 splice up = qHTS Assay for Enhancers of SMN2 Splice Variant Expression. actives 2.8% (n = 210,000). Potency, µM (top dose mostly 46.1 µM), actives largely listed as activators. HEK293 SMN2-luciferase splicing reporter, luminescence, 30-36 h. AID 1458, 2008; note: nearly all actives have a fitted effect of over 55% in size
#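 HEK293 cells carry an SMN2 minigene-luciferase reporter in which exon 7 inclusion puts luciferase in frame. Cells were seeded at 2000 cells/well, attached for 10-12 hours, then exposed to compounds for 30-36 hours at 37C before ONE-Glo luminescence.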
# NPC1 promoter act = qHTS Assay for NPC1 Promoter Activators | Huh7 NPC1 promoter luciferase reporter, 24 h | Potency, µM (titrated, usually from 9.22 µM), most hits filed as activators | actives 2.4% (n = 320,000); note: nearly all actives have a fitted effect of over 60% in size
#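 Stably transfected Huh7 (NPC1 promoter→luciferase), 1500 cells/well in Opti-MEM + 10% FBS, 2 h settle, then compound 24 h at 37 °C. Luminescence after 10 min with Amplite reagent.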
# FLuc counter = qHTS profiling assay for firefly luciferase inhibitor/activator using purifed enzyme and Km concentrations of substrates (counterscreen for miR-21 project); purified FLuc, Km substrates, luminescence inhibition; Luciferin 4-monooxygenase (Photinus pyralis), P08659; actives 6.9% (n = 360,000); Potency, µM (series often up to 57.5 µM), most hits filed as inhibitors; AID 588342, 2011; note: nearly all actives have a fitted effect of over 55% in size
# Target sequence (P08659 whole entry, looked up): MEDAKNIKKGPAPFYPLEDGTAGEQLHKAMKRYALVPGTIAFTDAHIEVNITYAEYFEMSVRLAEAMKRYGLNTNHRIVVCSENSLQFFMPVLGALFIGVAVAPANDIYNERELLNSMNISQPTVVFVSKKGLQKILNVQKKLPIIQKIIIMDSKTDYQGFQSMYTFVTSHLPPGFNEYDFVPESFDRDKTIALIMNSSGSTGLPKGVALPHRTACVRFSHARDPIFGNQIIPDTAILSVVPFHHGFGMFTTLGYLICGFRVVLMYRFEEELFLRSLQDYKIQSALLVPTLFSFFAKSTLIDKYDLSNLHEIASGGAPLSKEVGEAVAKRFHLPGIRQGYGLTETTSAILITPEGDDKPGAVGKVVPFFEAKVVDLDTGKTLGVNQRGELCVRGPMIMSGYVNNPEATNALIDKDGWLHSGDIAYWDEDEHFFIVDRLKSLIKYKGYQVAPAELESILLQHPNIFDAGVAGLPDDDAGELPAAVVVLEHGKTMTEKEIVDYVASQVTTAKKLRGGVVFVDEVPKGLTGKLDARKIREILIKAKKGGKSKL
#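 Biochemical qHTS of compounds, final roughly 60 µM downward over six points, against 10 nM purified firefly luciferase using Km concentrations of substrates (10 uM D-luciferin, 10 uM ATP) in Tris acetate pH 7.5 buffer; luminescence output.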
# ELG1 DNA repair = qHTS screen for small molecules that inhibit ELG1-dependent DNA repair in human embryonic kidney (HEK293T) cells expressing luciferase-tagged ELG1 | actives 2.3% (n = 330,000) | AID 504467, 2011 | Potency, µM (series often up to 46.1 µM), usual class: inhibitors | HEK293T ELG1-luciferase reporter, luminescence, 16 h; DNA damage induced by 5-fluorouridine; note: nearly all actives have a fitted effect of over 55% in size
#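 In this reporter screen, reduction of luminescence relative to DMSO vehicle indicated activity. Compounds and 5-fluorouridine were added together to 2,000 cells per well, incubated for 16 hr at 37 °C, then developed with ONE-Glo.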
# Rab9 prom act = qHTS Assay for Rab9 Promoter Activators. actives 2.8% (n = 320,000). Huh7 Rab9 promoter-luciferase reporter, luminescence, 24 h. Potency, µM (series often up to 9.22 µM), usual class: activators; note: nearly all actives have a fitted effect of over 60% in size
#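 Cells were plated at 1500 per well in reduced-serum medium with 10% FBS and left 2 h. Compound in DMSO was then added for 24 h at 37 °C. Reporter signal was read by luminescence after 10 min with luciferase detection reagent.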
# ELG1 genotoxic = qHTS screen for small molecules that induce genotoxicity in human embryonic kidney (HEK293T) cells expressing luciferase-tagged ELG1; HEK293T ELG1-luciferase reporter, luminescence, 16 h; Potency, µM (highest dose often 46 µM), hits mostly activators; actives 1.3% (n = 330,000); note: nearly all actives have a fitted effect of over 60% in size
#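 16 hr compound incubation (37 °C, 5% CO2) of HEK293T cells carrying luciferase-tagged ELG1; luciferase then measured by ONE-Glo luminescence after 30 min at RT.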
# A number is an active result; n = inactive; u = inconclusive; x = no result given. Calls come from the whole dose curve; as a rule, active = well fitted curve in the direction sought with a large enough effect; inconclusive = small, poorly fitted or top-dose-only effect, or another doubt; inactive = no such curve, though single readings can be large; an effect the other way counts as inactive or inconclusive.
SMILES,SMN2 splice up,NPC1 promoter act,FLuc counter,ELG1 DNA repair,Rab9 prom act,ELG1 genotoxic
O=C(Cn1cnc2c(cnn2-c2ccccc2)c1=O)Nc1cc(S(=O)(=O)N2CCOCC2)ccc1Cl,n,n,n,23µM,n,n
COc1cccc2sc(N3CCN(C(=O)CCS(=O)(=O)c4ccc(F)cc4)CC3)nc12,x,x,n,x,x,x
c1ccc(-c2noc(CCC3CCCC3)n2)cc1,n,n,10.7µM,u,u,u
COc1cccc(NC(=O)c2cc(C(=O)Nc3cccc(OC)c3)n(C)n2)c1,n,n,n,13µM,n,n
Brc1c(-c2ccccc2)nc2n1Cc1ccccc1-2,x,u,0.849µM,u,3.98µM,18.3µM
Cc1nc2cnc(N(C)C)nc2n(C)c1=O,n,x,x,x,x,x
Cc1ccc(-c2cc(C(=O)Nc3cccnc3)c3ccccc3n2)s1,x,n,9.5µM,n,n,n
Cc1nnc(Nc2ccc3c(c2)OCO3)c2ccccc12,n,u,15.1µM,u,u,u
CCOC(=O)C(=Cc1ccc(-n2cncn2)cc1)C(=O)OCC,n,n,n,18µM,n,n
COc1ccc(CCNC(=O)c2cc3ccccn3n2)c(OC)c1OC,n,n,n,n,n,n
CCCCC1=CC2=C(OC(C)=O)C(=O)C(C)(OC(=O)c3ccc(Cl)nc3)C(=O)C2=CO1 (stereo unspecified),n,x,x,x,x,x
O=[N+]([O-])c1ccc(Nc2ccc(F)cc2)cc1,x,n,n,n,n,n
CC1CCCC(NC(=O)c2ccc3c(c2)OCO3)C1C (stereo unspecified),x,u,12µM,u,3.5µM,18µM
O=c1c2ccccc2nc(/C=C/c2ccccc2)n1CCCO,x,n,n,n,n,n
Cc1ccc(NC(=O)ON=C2CCCC2)cc1,u,u,8.49µM,u,3.55µM,20.6µM
COc1cc(/C=C/C(=O)OCC(=O)Nc2cc(S(=O)(=O)N(C)C)ccc2Cl)ccc1O,x,n,u,n,n,n
CCc1ccccc1NC(=O)CSc1nc2ncccc2o1,x,x,n,x,x,x
Cc1cccc(-c2cc(C(=O)NCCCn3ccnc3)c3ccccc3n2)c1,n,n,15µM,n,n,n
CCc1nn2c(=O)cc(COC(=O)c3ccccc3NC(=O)COc3ccccc3C)nc2s1,x,x,n,x,x,x
c1cc2c(cc1C1=NNC(=NC3CC3)SC1)OCCO2,n,0.0003µM,0.239µM,u,0.0013µM,u
CC(C)(C)OC(=O)N1CCC(NC(=O)c2[nH]cnc2C(=O)Nc2cccc(Cl)c2)CC1,x,n,n,18.3µM,n,n
O=C(NCCc1cscn1)C1CCC(=O)N(Cc2ccc(Cl)cc2)C1 (stereo unspecified),x,u,3µM,n,u,u
CSc1ccccc1NC(=O)c1noc2c1CCC2,n,n,u,u,n,15µM
NCC1OC(OC2C(N)CC(N)[C@@H](O)[C@@H]2OC2O[C@H](CO)[C@@H](O[C@@H]3OC(CN)C(O)C(O)C3N)C2O)C(N)C(O)C1O (stereo partly specified),n,x,x,x,x,x
CC=C1C2C=C(C)CC1(N)c1ccc(=O)[nH]c1C2 (stereo unspecified),n,x,x,x,x,x
SMILES,SMN2 splice up,NPC1 promoter act,FLuc counter,ELG1 DNA repair,Rab9 prom act,ELG1 genotoxic
CC1CCc2c(sc(NC(=O)Cc3ccccc3)c2C(=O)Nc2ccc(Cl)cc2)C1 (stereo unspecified),n,x,n,x,x,x
O=C(O)c1ccc(Nc2nc(-c3cc4ccccc4oc3=O)cs2)cc1O,n,n,4.8µM,u,n,n
COc1cccc(NC(=O)C2CCN(c3nnc(C)c4c(C)n(-c5ccccc5)nc34)CC2)c1,x,x,n,x,x,x
O=C(O)CCSCC(=O)c1ccc2c(c1)OCCO2,u,n,11µM,u,n,n
CCOC(=O)C1CCCN(C(=O)c2cc(-c3ccc(C)cc3)on2)C1 (stereo unspecified),u,u,12µM,u,0.891µM,u
CCOC(=O)C1CCN(C(=O)c2ccc3c(c2)sc2nc(-c4ccccc4)cn23)CC1,x,x,n,x,x,x
COc1ccc(-c2noc(CSCC(=O)Nc3ccc(C)cc3Br)n2)cc1OC,x,x,n,x,x,x
O=C(NCCOc1nc(N2CCCCC2)nc(N2CCCCC2)n1)Nc1ccccc1,x,n,n,u,n,n
COc1cccc(-c2noc(C3CC(=O)N(c4ccc(F)cc4)C3)n2)c1OC (stereo unspecified),x,x,n,x,x,x
Cn1nnnc1SCCCNCc1cc(Br)ccc1OCc1ccccc1,x,x,n,x,x,x
Cc1ccc(Cn2ccn(CC(=O)Nc3ccccc3C(F)(F)F)c(=O)c2=O)cc1,x,x,n,x,x,x
COc1ccc(OCc2cc(C(=O)N[C@H]3CCCCNC3=O)no2)c(Cl)c1,x,u,10.7µM,u,u,u
COc1ccc(CCNc2ccc(N3C(=O)CC(C)C3=O)cc2[N+](=O)[O-])cc1OC (stereo unspecified),n,n,n,3.7µM,n,n
O=C1c2ccccc2NC(c2ccc3c(c2)OCO3)N1O (stereo unspecified),n,n,n,n,n,n
CCCCCn1c(=O)c(-c2nc3ccccc3[nH]2)c(O)c2ccccc21,n,n,n,7.3µM,n,n
CCC(=O)NC(=S)Nc1ccc(-c2nc3ccc(C)cc3s2)cc1,x,0.79µM,17µM,u,0.45µM,u
O=C(CN1CCCN(Cc2ccccc2Cl)S1(=O)=O)NCc1ccccc1,x,x,n,x,x,x
COc1ccccc1NS(=O)(=O)c1ccc(C(=O)NCC(c2cccs2)N2CCOCC2)cc1 (stereo unspecified),x,x,x,n,x,n
O=C(COc1ccc(Cl)cc1Cl)Nc1ccc(C(=O)OC2CCCCC2)cc1,n,x,n,x,x,x
COc1cc(NC(=O)c2ccco2)c(C(=O)OCC(=O)c2c[nH]c3ccccc23)cc1OC,n,n,n,8.2µM,n,n
O=C(CCC(=O)c1cccs1)c1cccs1,x,1.3µM,4.8µM,u,0.63µM,16µM
CCOC(=O)N1CCC(NC(=O)C2CCCN(Cc3nc(-c4cccc(Cl)c4)oc3C)C2)CC1 (stereo unspecified),n,n,n,9.2µM,n,n
Cn1ccnc1SCC(=O)Nc1cccc(Br)c1,n,x,n,x,x,x
Cc1ccc(-c2cc(C(=O)NCc3cnn(C)c3C)c3cc(Br)ccc3n2)cc1,n,n,2.13µM,n,n,n
CC(C)c1ccc(/C=C/c2ccc(=O)n(C)n2)cc1,11.2µM,2.24µM,4.78µM,u,1.78µM,10.3µM
CNC(C)C#Cc1ccc2c(=O)c3c(OC)cccc3oc2c1 (stereo unspecified),x,u,24µM,u,u,u
COCCSc1nc2c([nH]c3ccccc32)c(=O)n1-c1ccc(OC)c(OC)c1,x,x,n,x,x,x
COc1ccc(-c2cn3nc(N4CCC(C(=O)Nc5cc(Cl)ccc5C)CC4)sc3n2)cc1,x,x,n,x,x,x
